Reference: PubChem BioAssay AID1159580 (chemical genetic matrix, 2015)
In all, about 5,500 compounds went through this assay and about 2,000 (36%) were called active. Inconclusive results (about 18%) are left out. No stated cut-off is given here; in the data, active means normalized growth mostly below about 0.91 (no sharp cut-off); inconclusive means no clear call, values can overlap the other calls; inactive means mostly above about 0.92. Some of the results follow.

Test: chemical genetic growth profiling, strain panel (AID 1159580);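 further: tested at 20 µM; growth read once vehicle control cultures reached saturation at 30 °C; 1 = growth at the plate median or of vehicle wells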
Details: growth OD

Measured: normalized growth

Cc1onc(-c2ccccc2)c1-c1ccc(S(N)(=O)=O)cc1
inactive: S. cerevisiae deletion strains, locus YJR043C, strain POL32, stronger effect = lower value 0.993 | S. cerevisiae deletion strains, locus YJR075W, strain HOC1, stronger effect = lower value 1 | S. cerevisiae deletion strains, locus YKL009W, strain mrt4, stronger effect = lower value 0.993 | S. cerevisiae deletion strains, locus YKL068W, stronger effect = lower value 1 | S. cerevisiae deletion strains, locus YKL085W, strain MDH1 (second series), stronger effect = lower value 0.996 | S. cerevisiae deletion strains, locus YKL085W, strain MDH1, stronger effect = lower value 0.996 | S. cerevisiae deletion strains, locus YKL160W, strain elf1, stronger effect = lower value 1 | S. cerevisiae deletion strains, locus YKL190W, strain CNB1, stronger effect = lower value 1.01 | S. cerevisiae deletion strains, locus YKR001C, strain vps1, stronger effect = lower value 0.991 | S. cerevisiae deletion strains, locus YKR026C, strain gcn3, stronger effect = lower value 0.987 | S. cerevisiae deletion strains, locus YKR091W, strain srl3, stronger effect = lower value 0.999 | S. cerevisiae deletion strains, locus YLL001W, strain dnm1, stronger effect = lower value 0.994 | S. cerevisiae deletion strains, locus YLL026W, stronger effect = lower value 0.999 | S. cerevisiae deletion strains, locus YLL041C, strain sdh2, stronger effect = lower value 1 | S. cerevisiae deletion strains, locus YLR027C, strain aat2, stronger effect = lower value 1.01 | S. cerevisiae deletion strains, locus YLR039C, strain RIC1, stronger effect = lower value 1 | S. cerevisiae deletion strains, locus YLR058C, strain SHM2, stronger effect = lower value 1.01 | S. cerevisiae deletion strains, locus YLR102C, strain apc9, stronger effect = lower value 0.998 | S. cerevisiae deletion strains, locus YLR221C, strain rsa3, stronger effect = lower value 0.995 | S. cerevisiae deletion strains, locus YLR258W, strain gsy2, stronger effect = lower value 1.01 | S. cerevisiae deletion strains, locus YLR262C, strain YPT6 (second series), stronger effect = lower value 1.01 | S. cerevisiae deletion strains, locus YLR262C, strain YPT6, stronger effect = lower value 0.986 | S. cerevisiae deletion strains, locus YLR268W, strain sec22, stronger effect = lower value 0.99 | S. cerevisiae deletion strains, locus YLR320W, strain mms22, stronger effect = lower value 1 | S. cerevisiae deletion strains, locus YLR330W, strain CHS5, stronger effect = lower value 1.01 | S. cerevisiae deletion strains, locus YLR342W, strain FKS1 (second series), stronger effect = lower value 1 | S. cerevisiae deletion strains, locus YLR342W, strain FKS1, stronger effect = lower value 1 | S. cerevisiae deletion strains, locus YLR357W, strain rsc2, stronger effect = lower value 1.03 | S. cerevisiae deletion strains, locus YLR370C, strain arc18, stronger effect = lower value 0.999 | S. cerevisiae deletion strains, locus YLR371W, strain rom2, stronger effect = lower value 0.998 | S. cerevisiae deletion strains, locus YLR384C, strain iki3, stronger effect = lower value 1.01 | S. cerevisiae deletion strains, locus YLR418C, strain cdc73, stronger effect = lower value 0.963 | S. cerevisiae deletion strains, locus YML016C, strain PPZ1, stronger effect = lower value 1 | S. cerevisiae deletion strains, locus YML032C, strain rad52, stronger effect = lower value 0.996 | S. cerevisiae deletion strains, locus YML120C, strain ndi1, stronger effect = lower value 0.992 | S. cerevisiae deletion strains, locus YML124C, strain tub3, stronger effect = lower value 0.996 | S. cerevisiae deletion strains, locus YMR058W, strain fet3, stronger effect = lower value 1 | S. cerevisiae deletion strains, locus YMR078C, strain ctf18, stronger effect = lower value 1 | S. cerevisiae deletion strains, locus YMR125W, strain sto1, stronger effect = lower value 0.988 | S. cerevisiae deletion strains, locus YMR129W, stronger effect = lower value 0.967 | S. cerevisiae deletion strains, locus YMR205C, strain PFK2, stronger effect = lower value 1 | S. cerevisiae deletion strains, locus YMR223W, strain ubp8, stronger effect = lower value 0.997 | S. cerevisiae deletion strains, locus YMR231W, strain pep5, stronger effect = lower value 1 | S. cerevisiae deletion strains, locus YMR263W, strain SAP30, stronger effect = lower value 1 | S. cerevisiae deletion strains, locus YMR307W, strain GAS1, stronger effect = lower value 0.977 | S. cerevisiae deletion strains, locus YNL067W, strain RPL9B, stronger effect = lower value 1 | S. cerevisiae deletion strains, locus YNL071W, strain lat1, stronger effect = lower value 1.01 | S. cerevisiae deletion strains, locus YNL128W, strain TEP1, stronger effect = lower value 1.01 | S. cerevisiae deletion strains, locus YNL153C, strain GIM3, stronger effect = lower value 1 | S. cerevisiae deletion strains, locus YNL209W, strain ssb2, stronger effect = lower value 0.994 | S. cerevisiae deletion strains, locus YNL233W, strain BNI4, stronger effect = lower value 1.01 | S. cerevisiae deletion strains, locus YNL248C, strain rpa49, stronger effect = lower value 1 | S. cerevisiae deletion strains, locus YNL250W, strain rad50, stronger effect = lower value 0.991 | S. cerevisiae deletion strains, locus YNL271C, strain bni1, stronger effect = lower value 1.01 | S. cerevisiae deletion strains, locus YNL298W, strain CLA4, stronger effect = lower value 0.989 | S. cerevisiae deletion strains, locus YNL307C, strain MCK1, stronger effect = lower value 0.998 | S. cerevisiae deletion strains, locus YNL322C, strain KRE1 (second series), stronger effect = lower value 1.02 | S. cerevisiae deletion strains, locus YNL322C, strain KRE1, stronger effect = lower value 1.01 | S. cerevisiae deletion strains, locus YNR049C, strain mso1, stronger effect = lower value 1 | S. cerevisiae deletion strains, locus YNR052C, strain pop2, stronger effect = lower value 1 | S. cerevisiae deletion strains, locus YOL006C, strain TOP1, stronger effect = lower value 0.992 | S. cerevisiae deletion strains, locus YOL012C, strain htz1 0.783 | S. cerevisiae deletion strains, locus YOL147C, strain pex11, stronger effect = lower value 0.997 | S. cerevisiae deletion strains, locus YOR001W, strain rrp6, stronger effect = lower value 1 | S. cerevisiae deletion strains, locus YOR061W, strain CKA2, stronger effect = lower value 0.998 | S. cerevisiae deletion strains, locus YOR069W, strain VPS5, stronger effect = lower value 1 | S. cerevisiae deletion strains, locus YOR070C, strain gyp1, stronger effect = lower value 0.993 | S. cerevisiae deletion strains, locus YOR080W, strain dia2, stronger effect = lower value 0.998 | S. cerevisiae deletion strains, locus YOR083W, strain WHI5, stronger effect = lower value 0.997 | S. cerevisiae deletion strains, locus YOR106W, strain vam3, stronger effect = lower value 1.01 | S. cerevisiae deletion strains, locus YOR136W, strain idh2, stronger effect = lower value 0.992 | S. cerevisiae deletion strains, locus YOR144C, strain elg1, stronger effect = lower value 1 | S. cerevisiae deletion strains, locus YOR184W, strain ser1, stronger effect = lower value 0.992 | S. cerevisiae deletion strains, locus YOR265W, strain rbl2, stronger effect = lower value 1 | S. cerevisiae deletion strains, locus YOR270C, strain vph1, stronger effect = lower value 1.01 | S. cerevisiae deletion strains, locus YOR290C, strain snf2, stronger effect = lower value 1.01 | S. cerevisiae deletion strains, locus YOR316C, strain cot1, stronger effect = lower value 0.991 | S. cerevisiae deletion strains, locus YPL051W, strain arl3, stronger effect = lower value 1.01 | S. cerevisiae deletion strains, locus YPL055C, strain LGE1, stronger effect = lower value 1.01 | S. cerevisiae deletion strains, locus YPL078C, strain atp4, stronger effect = lower value 0.996 | S. cerevisiae deletion strains, locus YPL106C, strain sse1, stronger effect = lower value 0.984 | S. cerevisiae deletion strains, locus YPL240C, strain hsp82, stronger effect = lower value 0.991 | S. cerevisiae deletion strains, locus YPL241C, strain CIN2, stronger effect = lower value 1 | S. cerevisiae deletion strains, locus YPR119W, strain clb2, stronger effect = lower value 1 | S. cerevisiae deletion strains, locus YPR141C, strain kar3, stronger effect = lower value 0.996 | S. cerevisiae deletion strains, locus YPR163C, strain tif3, stronger effect = lower value 0.991 | S. cerevisiae deletion strains, locus YPR167C, strain met16, stronger effect = lower value 0.995 | S. cerevisiae deletion strains, strain wtn01, stronger effect = lower value 0.985 | S. cerevisiae strains, strain wild type, stronger effect = lower value 0.999
